# A selection: hits, their analogues and other compounds. The true share with any hit is near 2.4%.
# M1 PAM parental – M1 PAM counterscreen hit in parental CHO-K1 cells | ATP EC20, Fluo-8 calcium fluorescence; 0% at ATP EC20, 100% at ATP max | activation, % at 3 µM | 360,000 compounds, 0.02% hits;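 active = activation above the run cutoff, the mean activation of all test compounds plus 3 SD, cut at about 40% in these data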;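 also: peak over basal fluorescence ratio in a 140 s read after ATP addition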
# CHO-K1 Ca ag – nonselective activator or artifact in parental CHO-K1 cells. Fluo-8 calcium fluorescence; scaled to maximal ATP response, vehicle zero. activation, % at 3 µM. 360,000 compounds, 0.48% hits. AID 602248; in the data active = activation above about 15%;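 also: untransfected CHO-K1 host cells lacking M1 receptor as counterscreen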
# CHRM1 antagonist – antagonists of human M1 muscarinic receptor | P11229 | CHO-K1 hM1, Fluo-8 calcium fluorescence, ACh EC80 antagonist | inhibition, % at 3 µM | 360,000 compounds, 1.3% hits | AID 588852;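 active = percent inhibition above its own plate's cutoff, namely the mean of that plate's compound wells plus 3 SD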;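 also: peak over basal fluorescence ratio during 140 s after agonist addition; 0% = ACh EC80 plus DMSO and 100% = DMSO alone without agonist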
# Target sequence (P11229 whole entry, looked up): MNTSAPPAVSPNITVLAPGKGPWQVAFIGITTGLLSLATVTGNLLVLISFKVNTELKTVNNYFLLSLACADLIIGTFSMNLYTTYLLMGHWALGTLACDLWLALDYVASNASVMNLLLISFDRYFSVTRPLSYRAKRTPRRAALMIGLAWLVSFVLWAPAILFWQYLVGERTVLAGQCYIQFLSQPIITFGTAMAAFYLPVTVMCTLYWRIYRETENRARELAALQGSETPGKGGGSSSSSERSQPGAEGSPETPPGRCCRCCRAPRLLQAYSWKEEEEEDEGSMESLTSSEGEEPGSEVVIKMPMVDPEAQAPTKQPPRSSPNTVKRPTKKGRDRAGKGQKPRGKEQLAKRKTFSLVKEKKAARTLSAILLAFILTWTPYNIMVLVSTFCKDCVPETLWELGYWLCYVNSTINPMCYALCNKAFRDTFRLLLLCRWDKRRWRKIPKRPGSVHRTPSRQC
# M1 ag – human M1 muscarinic receptor agonism; activation, % at 3 µM; 360,000 compounds, 0.33% hits; CHO-K1 hM1, Fluo-8 calcium fluorescence, agonist mode; 0% DMSO, 100% acetylcholine EC100; P11229;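 active = activation above the run's mean compound activation plus 3 SD, cut at about 16% in these data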;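 also: peak over basal fluorescence ratio within a 140 s kinetic read after compound addition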
# M1 PAM – positive allosteric modulators of human M1 muscarinic receptor. P11229. CHO-K1 hM1, Fluo-8 calcium fluorescence, ACh EC20; 0% = ACh EC20, 100% = maximal ACh. activation, % at 3 µM. 360,000 compounds, 0.088% hits. AID 588819; in the data active = activation above about 19%, passing the limit was not always enough
# CHO-K1 Ca antag – nonselective inhibitor or artifact in parental CHO-K1 cells. ATP-induced calcium, Fluo-8 fluorescence. 360,000 compounds, 0.6% hits. inhibition, % at 3 µM. AID 602250;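 active = inhibition above a per-plate cutoff, the plate's mean sample inhibition plus 3 SD, cut at about 24% in these data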;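 also: 0% = DMSO plus EC80 ATP and 100% = DMSO alone without ATP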
# Numbers without * were called inactive; ! = not active in a repeat.
SMILES,M1 PAM parental,CHO-K1 Ca ag,CHRM1 antagonist,M1 ag,M1 PAM,CHO-K1 Ca antag
Cn1c(SCC(N)=O)nnc1C1CCN(S(=O)(=O)c2ccccc2C(F)(F)F)CC1,16,1,-6,-1,-5,-14
Oc1ccccc1N1CCN(C(=S)Nc2ccc(SC(F)F)cc2)CC1,17,13,25,2,-6,-5
Cc1ccc(C)c(-c2cc(C(=O)Nc3nccs3)c3ccccc3n2)c1,-4,4,33*,-3,-12,4
O=C(CC(=O)N/N=C\c1ccccc1)NCCc1ccccc1,-5,0,11,0,-10,1
CCN=C1SC(C(=O)NCCc2ccccc2)CC(=O)N1CC (stereo not given),17,4,26*,-1,-14,3
Cn1c2ccccc2c2cc(/C=N/NC(=O)c3cc(O)ccc3O)ccc21,-23,0,30*,0,-12,24*
COc1ccc(CCNc2ncnc3cc(OC)c(OC)cc23)cc1OC,-5,16*,8,-1,-7,-9
O=C(Nc1ccccc1)C(Cc1cccs1)c1nn[nH]n1 (stereo not given),7,0,-9,-3,6,-2
CC(=O)Nc1ccc(NC(=O)Cn2cnc3c(nnn3Cc3ccc(F)cc3)c2=O)cc1,15,1,-2,16*,1,-4
COc1ccc(C(=O)OCC(=O)c2ccc[nH]2)cc1,13,3,4,-3,8,-6
COc1cccc(/C=C/C2=CC(C)(C)NC(=S)N2)c1,3,-1,-1,-7,2,10
CCOC(=O)C1CCCN(C(=O)c2ccc3c(c2)N(Cc2ccccc2)C(=O)c2ccccc2S3=O)C1 (stereo not given),2,1,-13,-8,9,3
CCN=C1SC(C(=O)Nc2ccc(OC)cc2)CC(=O)N1CC (stereo not given),1,5,32*,-1,-20,19
NC(=O)CSc1nc2ccccc2n1Cc1ccccc1,17,22*,-12,-8,14,0
Cc1onc(-c2ccccc2)c1C(=O)NNC(=S)NC(=O)c1ccc(Br)cc1,-12,65*,7,75*,-18,-8
OCCC1CN(CC#Cc2ccccc2)CCN1C1CCCC1 (stereo not given),4,0,4,-6,-1,-17
COCOCCn1cc(CN2CCS(=O)(=O)N(Cc3ccc(-c4ccc(Cl)c(Cl)c4)cc3)C(C)C2=O)nn1 (stereo not given),7,9,13,1,-9,2
Cn1nccc1C(=O)N1CCC(Cc2ccccc2)CC1,-9,2,-18,0,-1,-2
CC#CC[N+](C)(C)CCCCCCCCCCCC,16,1,41*,-10,-27,-8
COc1ccc2nc(C)cc(SCC(=O)O)c2c1,18,0,-27,0,8,24*!
Oc1ccc(CCNc2ncnc3ccc(Cl)cc23)cc1,0,16*,35,7,-22,8
CC(C)COC(=O)NCCOC(=O)Nc1cccc(Cl)c1,6,9,25*,4,-16,24*
CCOC(=O)C1(CCc2ccccc2)CCN(C(=O)C2CCOCC2)CC1,-17,0,15,-6,-13,25*
C=CCOC(=O)N1CCC2CC1c1cc(-c3cccc(C)c3)ccc12 (stereo not given),-10,0,3,-5,-5,-5
CC(C)Cc1nnc(NC(=O)CCC(=O)N2CCN(c3ccc(Cl)cc3)CC2)s1,-16,0,-11,0,13,-10
SMILES,M1 PAM parental,CHO-K1 Ca ag,CHRM1 antagonist,M1 ag,M1 PAM,CHO-K1 Ca antag
COc1ccc(-c2ccc(C(=O)N3CCN(C)CC3)c3occc23)c(C)c1,-10,0,-12,1,9,32*
CC[C@@]1(C(=O)OC)N[C@H](CN(C)S(=O)(=O)c2ccc(C(F)(F)F)cc2)[C@@H]2C(=O)N(C)C(=O)[C@@H]21,18,0,-12,0,10,-16
CCN(CC)CCn1c2c(c(SCC(=O)Nc3cccc(C(C)=O)c3)nc1=O)CCCC2,1,2,61*,-7,-25,-10
COc1cccc(CN(C)C(=O)c2cc(COc3c(F)cccc3F)on2)c1,-4,1,-16,-4,12,-5
CCSc1nnc(NC(=O)NC(C)(C(F)(F)F)C(F)(F)F)s1,16,9,4,-5,-1,5
COC(=O)CCN(C(=O)c1ccc(N2CCCCC2)c([N+](=O)[O-])c1)c1ccccn1,10,20*,-5,-6,6,7
COCCNC(=O)C(c1ccc(C)o1)N(Cc1ccc(OC)cc1)C(=O)Cn1nnc2ccccc21 (stereo not given),10,9,-29,23*,0,9
CC(CNC(=O)c1ccc(NC2=NC3CS(=O)(=O)CC3S2)cc1)c1ccccc1 (stereo not given),18,1,-14,-2,8,-7
COC(=O)c1cccc(NC(=O)Nc2ccc(Cl)c(Cl)c2)c1,-7,16*,43*,4,-23,21
CCN(CC)CCN1C(=O)c2ccccc2NC1c1ccc(F)cc1 (stereo not given),5,0,-6,-7,-2,-1
Clc1ccc(C[n+]2cc(-c3ccccc3)n3c2CCCCC3)c(Cl)c1,10,1,12,-7,-6,-6
CC(NC(=O)COc1ccccc1)C(=O)NCc1ccc(S(N)(=O)=O)cc1 (stereo not given),15,1,-20,2,27*,-9
CC(C)c1cc2c(c(O)c1O)[C@@]13CCCC(C)(C)C1CC2OC3=O (stereo not given in full),-1,3,3,1,-3,-5
COC(=O)CNC(=S)NC(=O)c1ccc(C(C)(C)C)cc1,7,0,72*,-7,-24,-6
CN(C)S(=O)(=O)c1ccc(C(=O)Nc2ccc(CN3CCCC3)cc2)cc1,15,0,41*,-5,-18,-8
CC1CCCC(NC(=O)COC(=O)COc2cccc(F)c2)C1C (stereo not given),7,0,-1,-3,-2,-10
COc1cccc(C(NC(C)=O)c2nc(-c3ccc(F)cc3OC)cs2)c1 (stereo not given),11,0,4,-3,-6,-5
O=C(N/N=C\c1ccc([N+](=O)[O-])s1)C1COc2ccccc2O1 (stereo not given),-2,1,-6,-2,5,65*
COc1ccc(NS(=O)(=O)c2cccc(C(=O)NCc3ccccc3CN3CCOCC3)c2)cc1,10,8,6,23*,-6,-17
O=C(CN1C(=O)NC2(CCCC2)C1=O)Nc1cc(S(=O)(=O)N2CCCCC2)ccc1Cl,-11,1,-3,-4,-2,-3
Cc1cc(Cl)ccc1NC(=S)NCCCO,13,0,-12,-4,6,-5

# Screens: PubChem, The Scripps Research Institute Molecular Screening Center
